{
  "source": "PubChem BioAssay (EPA / NIEHS)",
  "note": "The source made the active and inactive calls. How the source made its calls: active means hit-call score of the fitted dose curve at least 0.9, where 1 is the maximum; inconclusive means response in the unintended direction; inactive means score below 0.9.",
  "data": [
    {"experiment": "Tanguay_ZF_120hpf_MORT_legacy: (Legacy) Oregon State University Tanguay Lab 120 Hour Post-fertilization zebrafish Assay for Mortality (AID 2283633)", "method": "Tanguay_ZF_120hpf_legacy is a whole embryo, multiplexed endpoint assay using zebrafish larvae exposed for 120 hours post fertilization on a 96-well plate.Tanguay_ZF_120hpf_MORT_legacy is one of one assay component(s) measured or calculated from the Tanguay_ZF_120hpf_legacy assay. It is designed to make measurements of embryonic mortality as detected with brightfield microscopy of developing zebrafish embryos.Data from the assay component Tanguay_ZF_120hpf_MORT_legacy was analyzed into 1 assay endpoints. This assay endpoint, Tanguay_ZF_120hpf_MORT_legacy, was analyzed in the positive analysis fitting direction relative to DMSO as the negative control and baseline of activity. Using a type of viability reporter, gain-of-signal activity can be used to understand changes in developmentals as they relate to the whole embryo. To generalize the intended target to other relatable targets, this assay endpoint is annotated to the embryonic mortality intended target family, where the subfamily is embryonic mortality.\nZebrafish husbandry: Tropical 5D wild-type adult zebrafish were housed in at an approximate density of 1000 per 100 gallon tank at the Sinnhuber Aquatic Research Laboratory, Oregon State University, Corvallis, OR. Each tank was kept at standard laboratory conditions of 28C on a 14-h light/10-h dark photoperiod in fish water consisting of reverse osmosis water supplemented with a commercially available salt (Instant Ocean). Spawning funnels were placed into the tanks the night prior, and embryos were collected and staged. To increase bioavailability, the chorion was enzymatically removed using pronase (63.6mg/ml, >/= 3.5U/mg, Sigma-Aldrich: P5147) at 4 hours post fertilization (hpf) using a custom automated dechorionator.Chemical exposures: Six hpf dechorionated embryos were placed 1 embryo per well in a 96-well plate prefilled with 90 ul of EM using automated embryo placement systems (AEPS). Ten microliters of each row of dilution plate 2 was added to 2 exposure plates. The final DMSO concentration used was 0.64% (vol/vol). Thirty-two embryos were also exposed to 5uM trimethyltin chloride (positive control). Plates were sealed to prevent evaporation and foil covered to reduce light exposure and kept in a 28C incubator. Embryos were statically exposed until 120 hpf. At 24 hpf, embryos were assessed for photomotor response using a custom photomotor response analysis tool (PRAT) and for developmental toxicity endpoints (MO24: mortality at 24 hpf, DP: developmental progression, SM: spontaneous movement, and NC: notochord distortion). At 120 hpf, locomotor activity was measured using Viewpoint Zebralab and assessed for 18 endpoints. Zebrafish acquisition and analysis program (ZAAP), a custom program designed to inventory, acquire, and manage zebrafish data, was used to collect developmental endpoints as either present or absent (i.e., binary responses were recorded). If mortality occurred for an embryo (at either 24 or 120 hpf), the non-mortality endpoints were not measured.", "values": [
      {"smiles": "CN(C)c1ccc(Cc2ccc(N(C)C)cc2)cc1", "outcome": "inactive"},
      {"smiles": "CCN(C(=O)c1cc(C)cc(OC[C@H](C)Nc2ccncc2)c1)C(C)C", "outcome": "inactive"},
      {"smiles": "CC(=O)c1ccc2c(c1)[C@H](NC(=O)c1ccc(F)cc1)[C@@H](O)C(C)(C)O2", "outcome": "inactive"},
      {"smiles": "CC[C@H]1CC[C@H](NCc2cc3c(cc2OC)[C@H]2C[C@H]2C(=O)N3C)[C@H](c2ccccc2)N1", "outcome": "inactive"},
      {"smiles": "CCC(C)(C)C(=O)O[C@H]1C[C@@H](C)C=C2C=C[C@H](C)[C@H](CC[C@@H]3C[C@@H](O)CC(=O)O3)[C@H]21", "AC50": "1.45 µM (active)"},
      {"smiles": "CC(C)=CCC/C(C)=C\\CO", "outcome": "inactive"},
      {"smiles": "COc1cccc(-c2ccc(/C=C\\CN3CCCCCC3)cc2Cl)c1", "AC50": "32.4 µM (active)"},
      {"smiles": "CCCCCCCCO", "outcome": "inactive"},
      {"smiles": "CC[C@H](C)C(=O)O[C@H]1C[C@@H](C)C=C2C=C[C@H](C)[C@H](CC[C@@H]3C[C@@H](O)CC(=O)O3)[C@H]21", "AC50": "1.33 µM (active)"},
      {"smiles": "CCn1nc(Cc2ccccc2)cc1C1CCN(C[C@H]2C[C@H](N(C)[C@@H](C(=O)O)C(C)C)C[C@@H]2c2cccc(F)c2)CC1", "outcome": "inactive"},
      {"smiles": "CCCC(=O)OCC", "outcome": "inactive"},
      {"smiles": "CCCCCCCCCCCCCCCO", "outcome": "inactive"},
      {"smiles": "COc1ccc(/C=C/S(=O)(=O)NC(=O)c2ccc(C)cc2Cl)cc1", "outcome": "inactive"},
      {"smiles": "O=C(OC[C@H]1O[C@@H](OC(=O)c2cc(O)c(O)c(OC(=O)c3cc(O)c(O)c(O)c3)c2)[C@H](OC(=O)c2cc(O)c(O)c(OC(=O)c3cc(O)c(O)c(O)c3)c2)[C@@H](OC(=O)c2cc(O)c(O)c(OC(=O)c3cc(O)c(O)c(O)c3)c2)[C@@H]1OC(=O)c1cc(O)c(O)c(OC(=O)c2cc(O)c(O)c(O)c2)c1)c1cc(O)c(O)c(OC(=O)c2cc(O)c(O)c(O)c2)c1", "outcome": "inactive"},
      {"smiles": "COCCOCCOCCOC", "outcome": "inactive"},
      {"smiles": "O=C(O)c1cccc(Oc2ccccc2)c1", "outcome": "inactive"},
      {"smiles": "On1ccccc1=S", "outcome": "inactive"},
      {"smiles": "O=C(O)CCN(C1(C(=O)NO)CCCC1)S(=O)(=O)c1ccc(Oc2ccc(F)cc2)cc1", "outcome": "inactive"},
      {"smiles": "CCNc1ccccc1", "outcome": "inactive"},
      {"smiles": "CCOc1cccc(-n2cc(C(=O)N3CCN(c4cc(C(=O)O)c5ccccc5c4)CC3)nc2-c2ccc(C)cc2)c1", "outcome": "inactive"},
      {"smiles": "O=C(O)c1cc(N=Nc2ccc(S(=O)(=O)Nc3ccccn3)cc2)ccc1O", "outcome": "inactive"},
      {"smiles": "CC(C)c1cccc(C(C)C)c1N1C(=O)c2ccc(O)cc2C1=O", "AC50": "26.9 µM (active)"},
      {"smiles": "CCOC(=O)c1ccc(C2CCC(NC[C@H](O)COc3ccc(O)c(NS(C)(=O)=O)c3)CC2)cc1", "note": "(stereo not given in full)", "outcome": "inactive"},
      {"smiles": "Clc1nc(Cl)c(Cl)c(Cl)c1Cl", "outcome": "inactive"},
      {"smiles": "CNCc1ccc(NC(=O)c2c[nH]c3c2C(=O)CCC3)cc1", "outcome": "inactive"},
      {"smiles": "Cn1cnc([N+](=O)[O-])c1Sc1ncnc2nc[nH]c12", "outcome": "inactive"},
      {"smiles": "CC(O)CN(CCN(CC(C)O)CC(C)O)CC(C)O", "note": "(stereo not given)", "outcome": "inactive"},
      {"smiles": "Cc1ccc(O)cc1", "outcome": "inactive"},
      {"smiles": "CC/C(=C\\C(=N/O)C(N)=O)C(C)[N+](=O)[O-]", "note": "(stereo not given)", "outcome": "inactive"},
      {"smiles": "COC(=O)c1ccccc1O", "outcome": "inactive"},
      {"smiles": "COC(=O)c1c(Cl)c(Cl)c(C(=O)OC)c(Cl)c1Cl", "outcome": "inactive"},
      {"smiles": "Cc1ccc(S(=O)(=O)O)cc1C", "outcome": "inactive"},
      {"smiles": "COc1ccc(-n2nc(C(F)F)cc2-c2ccc(S(C)=O)cc2)cc1", "note": "(stereo not given)", "outcome": "inactive"},
      {"smiles": "CCCCCCCCCCCCc1ccccc1", "outcome": "inactive"},
      {"smiles": "O=C1OC(=O)C2C3C=CC(C3)C12", "note": "(stereo not given)", "outcome": "inactive"},
      {"smiles": "O=P(OC(CCl)CCl)(OC(CCl)CCl)OC(CCl)CCl", "outcome": "inactive"},
      {"smiles": "Cc1[nH]cnc1C[C@H]1CCc2c(C)c3ccccc3n2C1=O", "outcome": "inactive"},
      {"smiles": "O=C(CCCCCCCCc1cccnc1)N1CCC(C=C(c2ccccc2)c2ccccc2)CC1", "outcome": "inactive"},
      {"smiles": "C1N2CN3CN1CN(C2)C3", "outcome": "inactive"},
      {"smiles": "CCCCC(CC)COC(=O)c1ccc(C(=O)OCC(CC)CCCC)cc1", "note": "(stereo not given)", "outcome": "inactive"}
    ]}
  ]
}
